# Source: PubChem BioAssay (NCATS)
# Several values for one entry are separate records, joined by “and”; a condition that tells them apart may be missing. Equal entries are not always repeated. Records with an inconclusive call do not appear. Activity calls are given as the source filed them. Unless noted, calls follow the shape of the dose curve; as a rule, active = well fitted curve in the direction sought with a large enough effect; inconclusive = small, poorly fitted or top-dose-only effect, or another doubt; inactive = no such curve, though single readings can be large; an effect the other way counts as inactive or inconclusive.
# Legend:
# [1] = qHTS Assay for Identifying Gametocytocidal Compounds (AID 743244); also: potency is read from the fitted curve at half-maximal effect;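 as to max response: % is scaled to controls: 0 for no effect and ±100 for the full control effect; actives lower the fluorescent signal which means gametocytes are killed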; conditions: P. falciparum 3D7 stage III-V gametocytes, alamarBlue, 72 h; max response: stronger effect = lower value
# Procedure, shortened: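 P. falciparum 3D7 stage III–V gametocytes (20,000 cells/well) were exposed to compounds for 72 h at 37 °C, 5% CO2. AlamarBlue was then added for 24 h; decreased resorufin fluorescence (Ex 525/Em 598 nm) indicated loss of viability.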
# [2] = qHTS assay for small molecule agonists of the antioxidant response element (ARE) signaling pathway measured by Nrf2-dependant transcriptional activity - cell viability counter screen (AID 720653; active = well fitted curve in the direction sought with a large enough effect in the repeat runs; an effect the other way counts as inactive or inconclusive; also: % is scaled to controls: 0 for no effect and ±100 for the full control effect); conditions: ARE-bla HepG2 viability, CellTiter-Glo ATP luminescence, 16 h; stronger effect = lower value
# Procedure, shortened: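 ARE-bla HepG2 cells (2,000/well) rested 5 hrs at 37C/5% CO2, then exposed to compounds in DMSO for 16 hrs. Viability was read in the same wells as intracellular ATP by luminescence, 30 min at room temperature after reagent addition.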
# [3] = qHTS assay for cell viability of HEK293 cells (AID 743288); conditions: ATP luminescence (CellTiter-Glo), 18 h; max response: stronger effect = lower value; also: nearly all actives have a fitted effect of over 50% in size; also: potency is read from the fitted curve at half-maximal effect; as to max response: % is scaled to controls: 0 for no effect and ±100 for the full control effect
# Procedure, shortened: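 The Tox21 protocol used parental HEK293 cells treated for 18 h at 37 C with compounds delivered by pintool; ATP-coupled luminescence after 30 min at room temperature gave viability.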
# [4] = qHTS assay for cell viability of the p53RE-bla HCT-116 cell line (AID 743292); also: % is scaled to controls: 0 for no effect and ±100 for the full control effect; nearly all actives have a fitted effect of over 55% in size
# Procedure, shortened: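 In this qHTS counter-screen, metabolically competent p53RE-bla HCT-116 cells were counted via their ATP content. Compounds were applied for 16 h at 37 C and luciferase-coupled luminescence was measured.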
# [5] = qHTS assay for small molecule antagonists of the retinoid-related orphan receptor gamma (ROR-gamma) signaling pathway - cell viability counter screen (AID 720652; active = well fitted curve in the direction sought with a large enough effect in the repeat runs; an effect the other way counts as inactive or inconclusive;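 also: compound exposure lasted 16 hr before ATP read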; also: potency is read from the fitted curve at half-maximal effect)
# Procedure, shortened: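 CHO cells carrying TET-inducible ROR and RORE-luciferase reporter, plated 5 hr, then dosed with compound plus doxycycline. After 16 hr at 37 C, viability read as intracellular ATP by CellTiter-Glo luminescence.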
# [6] = biological target: T1, Hexokinase-4 (Homo sapiens) + Glucokinase regulatory protein (Homo sapiens) (UniProt P35557+Q14397); experiment: qHTS assay for inhibitors of recombinant human GCK-GKRP interaction: Diaphorase-coupled assay (AID 743205)
# Excerpt: Glucokinase (GCK) is a glucose sensor in hepatocytes and pancreatic beta-cells. Hepatic GCK is regulated by glucokinase regulatory protein (GKRP), which is predominantly localized to the liver. GKRP binds to GCK inhibiting its activity in the fasting state while in the presence of glucose the GKRP is displaced. There is an additional layer of regulation by fructose 1-phosphate and fructose 6-phosphate, which inhibit and enhance the GCK-GKRP interaction, respectively. GCK plays a role in glucose homeostasis and there is an interest in the development of strategies to activate GCK to lower blood glucose levels in type 2 diabetes. To date the majority of effort has focused on direct activation of GCK and the assays developed herein look to activate GCK by inhibiting its binding to GKRP. A compound that inhibits the interaction of GCK with GKRP could be important for the treatment of diabetes and can also be used as a tool compound to further elucidate GCK-GKRP biology. To that end, we have developed a sensitive HTS biochemical assay where in GCK activity is coupled to G6PDH and Diaphorase to interrogate the GCK-GKRP interaction. This assay was screened against a small compound library to look for modulators of activity.
# 2 uL of substrate (columns 1-48) are dispensed into Greiner, black solid-bottom 1536-well assay plates. Compounds (23 nL) are then transferred via Kalypsys pin tool equipped with 1536-pin array (10 nL slotted pins, V&P Scientific, San Diego, CA). The library compounds are in columns 5-48 and columns 1-4 serve as controls with DMSO in columns 1 and 3 and 26 mM 1:1.5 fold serial of gluckokinase activator (GKA-EMD) in column 2 and 26 mM of the glucokinase activator (GKA-EMD) in column 4. Following addition of compound and a 20 minute incubation, 1 uL of enzyme mix (GST-GCK, FLAG-GKRP and diaphorase) is added to columns 1, 2, 4-48 and 1 uL of no enzyme mix (FLAG-GKRP and diaphorase) is added to column 3 and the fluorescent product resorufin generated from resazurin was monitored on a Viewlux (PerkinElmer, Shelton, CT, USA) with excitation at 525 nm and emission at 590 nm in kinetic mode where the plate was read every minute for 30 minutes. The final concentration of reagents in the reaction are 25 mM Hepes pH 7.6, 25 mM KCl, 2 mM MgCl2, 1.4 mM 2-mercaptoethanol, 0.025% BSA, 0.01% Tween-20, 0.15 mM NADP+, 5 mM glucose, 0.4 mM ATP, 4 U/ml G6PDH, 0.1 mM resazurin, 10 nM GST-GCK, 10 nM FLAG-GKRP, diaphorase (0.1 mg/mL). Data are normalized to DMSO-treated control columns with (maximum signal) and without (minimum signal) enzyme.
# [7] = biological target: T1, Hexokinase-4 (Homo sapiens) + Glucokinase regulatory protein (Homo sapiens); experiment: qHTS assay for inhibitors of recombinant human GCK-GKRP interaction: ADP-Glo assay (AID 743206);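 also: plate controls were DMSO plus enzyme for no effect and no enzyme for full effect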
# Procedure, shortened: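 GST-GCK and FLAG-GKRP (15 nM each in the dispensed mix, with 2 uM S6P) react with 0.4 mM ATP and 5 mM glucose (final) in Hepes pH 7.6 for 60 min at room temperature. ADP is measured by ADP-Glo luminescence.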
# [8] = biological target: T1, Hexokinase-4 (Homo sapiens) + Glucokinase regulatory protein (Homo sapiens); experiment: qHTS assay for inhibitors of recombinant human GCK-GKRP interaction: HTRF assay (AID 743207);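 also: 0% = DMSO with GCK present and -100% = DMSO wells lacking GCK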
# Procedure, shortened: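 Steps: dispense GCK–GKRP complex (5 nM each, GST- and FLAG-tagged) with 2 uM S6P; pin in compounds; add XL665/Eu-cryptate-labelled antibodies; incubate 60 min at room temperature; read time-resolved FRET at 665 and 615 nm.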
# [9] = qHTS profiling for inhibitors of Plasmodium falciparum (3D7) proliferation (AID 743322; call rule not given here;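 also: infected erythrocytes exposed to compound for 72 h before lysis; 100% = DMSO vehicle wells and 0% = 0.29 µM artemisinin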); conditions: P. falciparum 3D7 proliferation; at 28.7 µM (top of the series)
# Procedure, shortened: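 Erythrocytes infected with P. falciparum (0.3% parasitemia, 2.5% hematocrit) incubated with compounds 72 h at 37 C, 5% CO2. Lysis with saponin/Triton buffer containing SYBR Green I, overnight at room temperature in the dark; DNA fluorescence (485/535 nm) normalised to 0.29 uM artemisinin and DMSO.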
# [10] = qHTS profiling for inhibitors of Plasmodium falciparum (DD2) proliferation (AID 743323; call rule not given here); conditions: lower = more inhibition; at 28.7 µM (top of the series)
# Procedure, shortened: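 Parasite proliferation measured via DNA-dye fluorescence, as uninfected erythrocytes lack DNA. Cultures at 0.3% parasitemia and 2.5% hematocrit incubated 72 h with compound; signal scaled between vehicle and 0.29 uM artemisinin wells.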
# T1 sequence (P35557 whole entry, looked up): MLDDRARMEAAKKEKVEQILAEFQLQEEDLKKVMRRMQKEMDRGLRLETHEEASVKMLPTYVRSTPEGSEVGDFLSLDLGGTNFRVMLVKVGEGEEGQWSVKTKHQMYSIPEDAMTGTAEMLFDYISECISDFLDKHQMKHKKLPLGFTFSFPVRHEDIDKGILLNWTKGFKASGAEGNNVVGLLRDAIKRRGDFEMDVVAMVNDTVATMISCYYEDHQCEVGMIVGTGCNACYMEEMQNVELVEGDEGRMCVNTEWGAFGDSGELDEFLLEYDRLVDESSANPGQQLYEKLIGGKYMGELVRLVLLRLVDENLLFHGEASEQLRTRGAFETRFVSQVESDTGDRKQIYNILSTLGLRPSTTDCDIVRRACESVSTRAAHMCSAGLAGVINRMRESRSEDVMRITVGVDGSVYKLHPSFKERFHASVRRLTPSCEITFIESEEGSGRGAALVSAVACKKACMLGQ
# T1 sequence (Q14397 whole entry, looked up): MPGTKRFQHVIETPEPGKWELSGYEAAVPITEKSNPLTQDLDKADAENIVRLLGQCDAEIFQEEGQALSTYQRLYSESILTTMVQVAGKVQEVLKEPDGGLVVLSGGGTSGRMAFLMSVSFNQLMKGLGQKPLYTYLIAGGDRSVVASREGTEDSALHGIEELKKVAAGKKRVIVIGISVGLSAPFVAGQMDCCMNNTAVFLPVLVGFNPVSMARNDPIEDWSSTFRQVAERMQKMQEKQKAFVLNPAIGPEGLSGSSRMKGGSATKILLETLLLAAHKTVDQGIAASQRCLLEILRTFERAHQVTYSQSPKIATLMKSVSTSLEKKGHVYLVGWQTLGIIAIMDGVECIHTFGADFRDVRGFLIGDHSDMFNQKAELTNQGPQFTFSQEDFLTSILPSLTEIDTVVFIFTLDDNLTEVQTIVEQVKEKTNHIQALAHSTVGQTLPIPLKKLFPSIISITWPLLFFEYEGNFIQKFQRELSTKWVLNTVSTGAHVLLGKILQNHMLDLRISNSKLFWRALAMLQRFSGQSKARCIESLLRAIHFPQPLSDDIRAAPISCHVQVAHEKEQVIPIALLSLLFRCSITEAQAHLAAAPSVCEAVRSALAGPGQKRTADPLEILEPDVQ
compound,measurement,setting,value
CCC1(c2ccccc2)CCC(=O)NC1=O (centres undefined),max response,[1],-3.28% (inactive)
COP(=O)(OC)C(O)C(Cl)(Cl)Cl (centres undefined),max response,[2],-9.64% (inactive)
same,max response,[3],-19.1% (inactive)
same,outcome,[4],inactive
COP(=O)(OC)OC=C(Cl)Cl,Potency,[5],inactive
same,max response,[2],-9.52% (inactive) [middle of 4 runs]
same,max response,[1],-6.93% (inactive)
same,max response,[3],-9.07% (inactive) [middle of 4 runs]
same,outcome,[4],inactive
O=C(O)c1nn(Cc2ccc(Cl)cc2Cl)c2ccccc12,outcome,[6],inactive
same,outcome,[7],inactive
same,outcome,[8],inactive
same,remaining parasite growth % (stronger effect = lower value),[9],86.6%
same,"activity, percent of control",[10],60.1%
CCN(CC)CCOC(=O)C(C)(c1ccccc1)c1ccccc1,max response,[1],10.8% (inactive)
CCOC(=O)Nc1ccc(NCc2ccc(F)cc2)nc1N,outcome,[6],inactive
same,Potency,[1],3.55 µM (active)
CNC(=O)Oc1ccc2c(c1)[C@]1(C)CCN(C)[C@@H]1N2C,outcome,[6],inactive
same,Potency,[1],11.2 µM (active) and 3.55 µM (active)
COc1ccc(C(=O)N2CCCC2=O)cc1,outcome,[6],inactive
same,outcome,[7],inactive
same,outcome,[8],inactive
same,max response,[1],-3.61% (inactive) and 29.8% (inactive)
Oc1ccc(Cl)cc1Cc1cc(Cl)ccc1O,max response,[2],-12% (inactive)
CCCCCCCCC(=O)NCc1ccc(O)c(OC)c1,max response,[2],-1.94% (inactive)
same,max response,[1],-2.23% (inactive)
same,max response,[3],-11.8% (inactive)
same,outcome,[4],inactive
CN(C)C(=S)SSC(=S)N(C)C,Potency,[5],33.5 µM (active)
same,max response,[2],-25.3% (inactive)
same,Potency,[1],0.0662 µM (active)
same,Potency,[3],44.7 µM (active)
same,outcome,[4],inactive
CN1C(=O)[C@@H](NC(=O)c2cc3ccccc3[nH]2)N=C(c2ccccc2)c2ccccc21,max response,[1],-6.73% (inactive)
